# Data: PubChem BioAssay (Tox21)
# “And” between values parts separate entries of the source, which are not always exact repeats. Equal entries are not always repeated. Inconclusive results are not listed. A call without a number means that no potency is given here. Some compounds were tested as several samples or in several runs, with calls that do not always agree. The source made the active and inactive calls. Unless noted, calls come from the whole dose curve; as a rule, active = well fitted curve in the direction sought with a large enough effect in the repeat runs; inconclusive = weak or mixed curves; inactive = no such curve, though single readings can be large; an effect the other way counts as inactive or inconclusive.
# Legend:
# [1] = qHTS assay to identify small molecule antagonists of the glucocorticoid receptor (GR) signaling pathway - cell viability counter screen (AID 720693); note: nearly all actives have a fitted effect of over 55% in size
# [2] = qHTS assay for identifying genotoxic compounds that show differential cytotoxicity against isogenic chicken DT40 cell lines with known DNA damage response pathways - wild type cell line (AID 743012); note: nearly all actives have a fitted effect of over 60% in size; note: potency is the fitted concentration of half-maximal effect
# Method in brief: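 Viability of DNA repair-proficient chicken DT40 cells was assessed by CellTiter-Glo luminescence following 40 h compound exposure at 37 C/5% CO2.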
# [3] = qHTS assay for identifying genotoxic compounds that show differential cytotoxicity against isogenic chicken DT40 cell lines with known DNA damage response pathways - Rev3 mutant cell line (AID 743014); note: nearly all actives have a fitted effect of over 55% in size
# [4] = qHTS assay for identifying genotoxic compounds that show differential cytotoxicity against isogenic chicken DT40 cell lines with known DNA damage response pathways - Rad54/Ku70 mutant cell line (AID 743015); note: nearly all actives have a fitted effect of over 60% in size
# [5] = qHTS assay to identify small molecule antagonists of the androgen receptor (AR) signaling pathway - cell viability counter screen (AID 743033; note: nearly all actives have a fitted effect of over 45% in size)
# [6] = qHTS assay to identify small molecule antagonists of the androgen receptor (AR) signaling pathway using the MDA cell line - cell viability counter screen (AID 743041; note: nearly all actives have a fitted effect of over 45% in size)
# Method in brief: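 qHTS viability read-out; MDA-kb2 AR-luc; R1881-stimulated; 16 h exposure at 37C, 0% CO2; CellTiter-Fluor, 30 min; fluorescence intensity.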
# [7] = qHTS assay to identify small molecule antagonists of the thyroid receptor (TR) signaling pathway (AID 743065); note: series mostly up to about 70 µM; nearly all actives have a fitted effect of over 55% in size
# Method in brief: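 GH3.TRE-Luc rat pituitary cells carrying two TR response elements driving luciferase were plated for 4 h, given compound plus 1 nM T3 (final), and incubated 23.5 h at 37 C. ONE-Glo luminescence measured reporter inhibition; CellTiter-Fluor fluorescence tracked cytotoxicity.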
# [8] = tested on: thyroid hormone receptor (rat, GH3 cells); assay: qHTS assay to identify small molecule agonists of the thyroid receptor (TR) signaling pathway (AID 743066; calls by dose curve)
# [9] = qHTS assay to identify small molecule antagonists of the estrogen receptor alpha (ER-alpha) signaling pathway - cell viability counter screen (AID 743074; calls by dose curve; note: nearly all actives have a fitted effect of over 45% in size)
# [10] = qHTS assay to identify small molecule antagonists of the estrogen receptor alpha (ER-alpha) signaling pathway using the BG1 cell line - cell viability counter screen (AID 743081);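 note: compound given together with 17beta-estradiol as the ER stimulus; series mostly up to about 70 µM; nearly all actives have a fitted effect of over 45% in size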
# Aromatase (Homo sapiens) = Aromatase (Homo sapiens) (UniProt P11511); assay: qHTS assay to identify aromatase inhibitors (AID 743083); note: series mostly up to about 70 µM; nearly all actives have a fitted effect of over 55% in size
# Sequence of Aromatase (Homo sapiens) (P11511 whole entry, looked up): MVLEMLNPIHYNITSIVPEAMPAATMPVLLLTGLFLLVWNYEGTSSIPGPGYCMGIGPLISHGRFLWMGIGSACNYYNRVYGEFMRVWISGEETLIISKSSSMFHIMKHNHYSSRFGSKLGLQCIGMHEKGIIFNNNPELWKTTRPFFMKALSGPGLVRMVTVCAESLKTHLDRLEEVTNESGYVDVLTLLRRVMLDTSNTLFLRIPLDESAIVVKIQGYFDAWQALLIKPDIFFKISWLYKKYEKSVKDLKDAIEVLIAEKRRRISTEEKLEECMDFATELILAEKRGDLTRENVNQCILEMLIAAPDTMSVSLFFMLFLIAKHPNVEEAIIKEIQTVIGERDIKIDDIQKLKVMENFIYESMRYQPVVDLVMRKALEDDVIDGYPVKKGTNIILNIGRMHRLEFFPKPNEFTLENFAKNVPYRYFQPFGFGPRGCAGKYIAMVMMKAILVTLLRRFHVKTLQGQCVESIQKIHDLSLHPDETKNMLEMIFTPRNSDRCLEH
# [11] = qHTS assay to identify small molecule antagonists of the thyroid receptor (TR) signaling pathway - cell viability counter screen (AID 743064); note: nearly all actives have a fitted effect of over 50% in size
# Method in brief: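 Rat GH3 pituitary tumor cells stably expressing two TR response elements driving luciferase were plated, rested 4 h, then dosed with library compounds and T3 (1 nM final). After 23.5 h at 37 °C, CellTiter-Fluor was added for 30 min and fluorescence recorded.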
# [12] = target: Estrogen receptor (Homo sapiens) (UniProt P03372); assay: qHTS assay to identify small molecule agonists of the estrogen receptor alpha (ER-alpha) signaling pathway (AID 743075; calls by dose curve)
# Sequence of Estrogen receptor (Homo sapiens) (P03372 whole entry, looked up): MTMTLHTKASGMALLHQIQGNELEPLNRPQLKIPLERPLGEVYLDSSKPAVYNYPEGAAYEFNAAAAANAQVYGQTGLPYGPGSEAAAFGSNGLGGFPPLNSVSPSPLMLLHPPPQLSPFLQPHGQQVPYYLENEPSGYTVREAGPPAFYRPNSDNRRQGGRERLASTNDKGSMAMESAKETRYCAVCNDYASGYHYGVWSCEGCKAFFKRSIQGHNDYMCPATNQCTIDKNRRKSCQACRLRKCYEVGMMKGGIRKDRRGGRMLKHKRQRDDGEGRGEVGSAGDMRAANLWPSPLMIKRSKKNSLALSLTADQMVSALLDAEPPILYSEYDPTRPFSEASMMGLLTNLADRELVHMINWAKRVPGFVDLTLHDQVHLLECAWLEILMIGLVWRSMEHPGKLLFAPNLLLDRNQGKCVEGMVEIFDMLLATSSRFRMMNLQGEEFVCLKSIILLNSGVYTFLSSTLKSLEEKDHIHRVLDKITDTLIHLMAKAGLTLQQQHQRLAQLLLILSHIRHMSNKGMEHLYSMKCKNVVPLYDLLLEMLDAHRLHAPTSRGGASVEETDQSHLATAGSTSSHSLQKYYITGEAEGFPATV
# [13] = target: Estrogen receptor (Homo sapiens) (UniProt P03372); assay: qHTS assay to identify small molecule agonists of the estrogen receptor alpha (ER-alpha) signaling pathway using the BG1 cell line (AID 743079); note: nearly all actives have a fitted effect of over 20% in size
# [14] = qHTS assay to identify small molecule antagonists of the estrogen receptor alpha (ER-alpha) signaling pathway using the BG1 cell line (AID 743080; calls by dose curve;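 note: BG1 cells stimulated with 17beta-estradiol alongside compound; series mostly up to about 70 µM; nearly all actives have a fitted effect of over 25% in size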)
# Method in brief: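 Readout is ONE-Glo luminescence, taken 30 min at room temperature after reagent addition, preceded by a CellTiter-Fluor viability read; BG1-Luc-4E2 cells had received compound and 17beta-estradiol for 21.5 h at 37 C.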
# [15] = target: Estrogen receptor (Homo sapiens) (UniProt P03372); assay: qHTS assay to identify small molecule antagonists of the estrogen receptor alpha (ER-alpha) signaling pathway (AID 743069; active = well fitted curve in the direction sought with a large enough effect in the signal ratio in the repeat runs, not every such curve was filed as active; the % refers to the signal ratio)
# Method in brief: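 Screening used a UAS-driven beta-lactamase reporter integrated into HEK293 cells expressing ER-alpha, stimulated with 17beta-estradiol alongside test compounds over 18 hr at 37C; signal came from LiveBLAzer B/G FRET fluorescence.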
Compound,outcome [1],Potency [2],Potency [3],Potency [4],Potency [5],Potency [6],Potency [7],outcome [8],outcome [9],Potency [10],Potency (Aromatase (Homo sapiens)),Potency [11],Potency [12],Potency [13],outcome [14],outcome [15]
CC/C=C\CC/C=C/CO,inactive,inactive,inactive,inactive,inactive,inactive,inactive,inactive,inactive,inactive,inactive,,,,,
COC(=O)c1c(Cl)c(Cl)c(C(=O)OC)c(Cl)c1Cl,inactive,inactive and 48.6 µM (active),inactive,inactive,inactive,inactive,,inactive,inactive,inactive,inactive,inactive,inactive,inactive,inactive,
O=C(O)Cc1ccc(CCNS(=O)(=O)c2ccc(Cl)cc2)cc1,inactive,inactive,inactive,inactive,inactive,inactive,inactive,inactive,inactive,inactive,inactive,,inactive,inactive,,inactive
N[C@H]1CN(c2c(F)cc3c(=O)c(C(=O)O)cn(C4C[C@H]4F)c3c2Cl)CC12CC2 (stereo partly drawn),inactive,inactive,inactive,inactive,inactive,inactive,inactive,inactive,inactive,,inactive,,inactive,inactive,inactive,inactive
CCc1ccc(O)c(OC)c1,inactive,inactive,inactive,inactive,inactive,inactive,inactive,inactive,inactive,inactive,inactive,inactive,,,,
N[C@@H](C(=O)N[C@@H]1C(=O)N2C(C(=O)O)=C(Cl)CS[C@H]12)c1ccccc1,inactive,inactive,inactive,inactive,inactive,inactive,inactive,inactive,inactive,inactive,inactive,,inactive,inactive,,inactive
COC(C)(C)CCCC(C)CC=O (stereo not drawn),inactive,inactive,inactive,inactive,inactive,inactive,inactive,inactive,inactive,inactive,inactive,,,,,
CCCCCCCCS(=O)(=O)Cl,inactive,inactive,inactive,inactive,inactive,inactive,inactive,inactive,inactive,inactive,inactive,,,,,
CC(C)CNCC(C)C,inactive,inactive,inactive,inactive,inactive,inactive,inactive,inactive,inactive,inactive,inactive,,,,,
CCCCOCCOCCOCCCC,inactive,inactive,inactive,inactive,inactive,inactive,inactive,inactive,inactive,inactive,inactive,inactive,,,,
C[C@H](NC(CCc1ccccc1)C(=O)O)C(=O)N1CCC[C@H]1C(=O)O (stereo partly drawn),inactive,inactive,inactive,inactive,inactive,inactive,inactive,inactive,,inactive,inactive,,inactive,inactive,inactive,inactive
